We go through eight molecules from PubChem BioAssay (NCI).

Test systems include SK-MEL-2 melanoma; EKVX NSCLC; SN12C renal; UO-31 renal; TK-10 renal; ACHN renal; CAKI-1 renal; A498 renal; CCRF-CEM leukemia; MOLT-4 leukemia; SR leukemia; RPMI-8226 leukemia; OVCAR-8 ovarian; OVCAR-5 ovarian; OVCAR-4 ovarian; SK-OV-3 ovarian; IGROV1 ovarian; OVCAR-3 ovarian; HS 578T breast; NCI/ADR-RES ovarian.
What all share (assay): NCI-60 one-dose screen, 48 h (100 = growth as untreated, 0 = no growth, -100 = all killed)
What all share (conditions): 10 µM unless noted

The panel holds about 83,000 compounds, 20% with a hit somewhere; the sample as a whole holds those more often.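 Method: cells in 96-well plates; compound added at one concentration; 48 h incubation; percent growth measured; values under 10 scored active.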 Values without a mark were called inactive. Calls of active or inactive are those of the source.

For `Cc1ccc(C=C2C(=O)NC(=O)NC2=O)cc1`, the growth in the assay with SK-MEL-2 melanoma was 104%; in the assay on EKVX NSCLC it was 101%; in the assay with SN12C renal, 99.2%; with UO-31 renal, 89.9%; in the assay with TK-10 renal, 97.8%; with ACHN renal, 110%. For the same molecule, the growth in the assay with CAKI-1 renal is 100%; with A498 renal, 105%; in the assay on CCRF-CEM leukemia it was 103%; with MOLT-4 leukemia, 95.1%; in the assay with SR leukemia it was 96.9%; in the assay on RPMI-8226 leukemia, 103%. For the same molecule, the growth with OVCAR-8 ovarian was 100%; in the assay with OVCAR-5 ovarian, 107%; with OVCAR-4 ovarian, 110%; in the assay on SK-OV-3 ovarian, 105%; in the assay with IGROV1 ovarian, 104%; with OVCAR-3 ovarian, 105%. Moreover, the growth with HS 578T breast is 105%; in the assay with NCI/ADR-RES ovarian, 102%.

In the case of `COc1cc(OC)cc(-c2ccc(-c3ccc(C(=N)N)o3)o2)c1`, the growth is 88.1% in the assay with SK-MEL-2 melanoma; 85.2% with EKVX NSCLC; 53% with SN12C renal; 67.3% with UO-31 renal; 83.7% with TK-10 renal; 72.6% in the assay on ACHN renal. In addition, the growth is 81.3% in the assay on CAKI-1 renal; 68.5% in the assay with A498 renal; 48.3% with CCRF-CEM leukemia; 31.4% in the assay with MOLT-4 leukemia; -17.3% (active) with SR leukemia; 20.6% in the assay with RPMI-8226 leukemia. The growth in the assay on OVCAR-8 ovarian was 64.3%; in the assay with OVCAR-5 ovarian, 83.5%; in the assay on OVCAR-4 ovarian, 85.5%; in the assay on SK-OV-3 ovarian, 88.2%; in the assay on IGROV1 ovarian, 58.1%; in the assay with OVCAR-3 ovarian, 25.7%. In addition, the growth was 78% with HS 578T breast and 68.9% with NCI/ADR-RES ovarian.

Turning to `CN(C)c1ccc(/C=C(\C#N)c2cc3ccccc3[nH]2)cc1`, the growth in the assay on SK-MEL-2 melanoma is 27.3%; in the assay with EKVX NSCLC, 42.2%; with SN12C renal, 29%; in the assay with UO-31 renal, 37.8%; in the assay with TK-10 renal, 49.2%; in the assay on ACHN renal it was 46.2%. For the same molecule, the growth in the assay with CAKI-1 renal was 31.5%; with A498 renal it was 14.4%; with CCRF-CEM leukemia, 9.57% (active); in the assay with MOLT-4 leukemia, 38.4%; in the assay on SR leukemia, 20%; in the assay on RPMI-8226 leukemia, 6.48% (active). Also, the growth is 26% with OVCAR-8 ovarian; 44.9% in the assay with OVCAR-5 ovarian; 55.7% with OVCAR-4 ovarian; 26.5% in the assay with SK-OV-3 ovarian; 50% in the assay on IGROV1 ovarian; 8.37% (active) in the assay on OVCAR-3 ovarian. For the same molecule, the growth is 1.2% (active) in the assay on HS 578T breast and 10.8% in the assay with NCI/ADR-RES ovarian.

Turning to `Cc1ccc(C)c2c(C)c(C(=O)Nc3cccc(-n4cccn4)c3)oc12`, the growth is 66.3% [50 µM] with SK-MEL-2 melanoma; 53.8% [50 µM] in the assay on EKVX NSCLC; 70% [50 µM] in the assay with SN12C renal; 40.7% [50 µM] in the assay with UO-31 renal; 82.1% [50 µM] with TK-10 renal; 64.9% [50 µM] in the assay with ACHN renal. For the same molecule, the growth is 44.6% [50 µM] in the assay on CAKI-1 renal; 55.6% [50 µM] with A498 renal; 42.4% [50 µM] with CCRF-CEM leukemia; 42.2% [50 µM] in the assay on MOLT-4 leukemia; 56.7% [50 µM] in the assay on SR leukemia; 43.8% [50 µM] in the assay on RPMI-8226 leukemia. The growth is 42.4% [50 µM] with OVCAR-8 ovarian; 93.6% [50 µM] in the assay on OVCAR-5 ovarian; 50.4% [50 µM] in the assay on OVCAR-4 ovarian; 111% [50 µM] in the assay with SK-OV-3 ovarian; 76.3% [50 µM] in the assay on IGROV1 ovarian; 82% [50 µM] in the assay with OVCAR-3 ovarian. In addition, the values for the growth in the assay with HS 578T breast and with NCI/ADR-RES ovarian were 81.1% [50 µM] and 54.3% [50 µM], respectively.

For the molecule `O=C(CCCCCCN1CC(=O)N2[C@H](c3ccc(Cl)cc3)c3[nH]c4ccccc4c3C[C@@H]2C1=O)NO`, the growth with SK-MEL-2 melanoma is 66.1%; in the assay on EKVX NSCLC, 65.7%; in the assay on SN12C renal, 63.1%; in the assay on UO-31 renal, 57.9%; in the assay on TK-10 renal it was 55.8%; in the assay on ACHN renal it was 84.4%. Also, the growth is 65.2% in the assay with CAKI-1 renal; 78.9% in the assay on A498 renal; 25.7% with CCRF-CEM leukemia; 4.87% (active) in the assay with MOLT-4 leukemia; 21.6% with SR leukemia; 24.5% in the assay on RPMI-8226 leukemia. For the same molecule, the growth is 51.8% in the assay with OVCAR-8 ovarian; 59.5% in the assay on OVCAR-5 ovarian; 74.3% in the assay with OVCAR-4 ovarian; 62.9% in the assay on SK-OV-3 ovarian; 33.5% in the assay on IGROV1 ovarian; 56.5% with OVCAR-3 ovarian. The growth in the assay on HS 578T breast is 63.7%; in the assay on NCI/ADR-RES ovarian, 90.2%.

As for `COC(=O)c1c2c(n3ccccc13)C(=O)c1ccccc1C2=O`, the growth with SK-MEL-2 melanoma was 75.3%; with EKVX NSCLC, 70.9%; in the assay on SN12C renal, 53.2%; in the assay with UO-31 renal, 35%; with TK-10 renal, 80.7%; in the assay with ACHN renal, 38.6%. Besides, the growth with CAKI-1 renal was 56%; in the assay on A498 renal, 67.1%; with CCRF-CEM leukemia, 59.1%; with MOLT-4 leukemia it was 35.5%; in the assay on SR leukemia, 38.7%; in the assay on RPMI-8226 leukemia, 68.3%. For the same molecule, the growth in the assay on OVCAR-8 ovarian was 45%; in the assay with OVCAR-5 ovarian it was 116%; with OVCAR-4 ovarian, 77.3%; in the assay with SK-OV-3 ovarian it was 94.8%; in the assay on IGROV1 ovarian, 57.5%; in the assay with OVCAR-3 ovarian, 55.7%. Moreover, the growth was 73.7% with HS 578T breast and 65.4% in the assay with NCI/ADR-RES ovarian.

As to `Cc1ccc(-c2nc(SCc3nc4cc(Cl)c(Cl)cc4[nH]3)[nH]c(=O)c2C#N)cc1`, the growth was 90.1% in the assay with SK-MEL-2 melanoma; 96.4% in the assay with EKVX NSCLC; 102% with SN12C renal; 81.7% with UO-31 renal; 99.3% with TK-10 renal; 106% in the assay on ACHN renal. Moreover, the growth in the assay on CAKI-1 renal was 88.3%; in the assay on A498 renal, 112%; in the assay on CCRF-CEM leukemia it was 111%; in the assay on MOLT-4 leukemia, 101%; in the assay on SR leukemia, 96.7%; in the assay with RPMI-8226 leukemia, 115%. Further, the growth was 98.2% in the assay on OVCAR-8 ovarian; 101% in the assay on OVCAR-5 ovarian; 105% with OVCAR-4 ovarian; 96.2% with SK-OV-3 ovarian; 99.6% with IGROV1 ovarian; 99.9% in the assay on OVCAR-3 ovarian. In addition, the growth in the assay on HS 578T breast was 102%; in the assay with NCI/ADR-RES ovarian it was 111%.

Turning to `O=c1c2c3c(sc2n2c(-c4cc(-c5ccccc5)no4)nnc2n1Cc1ccccc1)CCCC3`, the growth in the assay on SK-MEL-2 melanoma was 119%; with EKVX NSCLC, 80%; in the assay with SN12C renal, 90.8%; in the assay with UO-31 renal, -41.9% (active); in the assay with TK-10 renal, 120%; in the assay with ACHN renal, 95.4%. Further, the growth with CAKI-1 renal is -67.8% (active); with A498 renal, 82.2%; with CCRF-CEM leukemia it was 34.8%; with MOLT-4 leukemia it was 55%; in the assay with SR leukemia it was 55.7%; in the assay with RPMI-8226 leukemia it was 53.5%. Further, the growth in the assay on OVCAR-8 ovarian was 40.9%; in the assay on OVCAR-5 ovarian, 82.8%; with OVCAR-4 ovarian, 87.6%; in the assay on SK-OV-3 ovarian it was 124%; in the assay with IGROV1 ovarian it was -11.9% (active); in the assay with OVCAR-3 ovarian it was 78.7%. Besides, the growth in the assay on HS 578T breast is 101%; in the assay with NCI/ADR-RES ovarian it was 80.6%.
